Statin myotox sup – suppression of simvastatin myotoxicity; C2C12 myotubes + simvastatin, ATP luminescence, 48 h; scaled: DMSO 0, geranylgeraniol control 100; rescue of ATP level, % at 7.49 µM; actives 0.78% (n = 330,000);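 active = mean ATP rescue above about 67%, or every replicate alone reaching that limit, limit read from the data, passing the limit was not always enough; inconclusive = no clear call, values can overlap the other calls; inactive = mean under the limit and some replicate under it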;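 note: myotubes were challenged with 10 µM simvastatin during compound exposure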
Wnt act – activators of Wnt/beta-catenin signaling; Wnt/beta-catenin reporter cell assay, activator, plate reader; activation, % at 9.35 µM; actives 1.2% (n = 300,000); AID 743398; in the data active = activation above about 30%, passing the limit was not always enough; inconclusive = no clear call, values can overlap the other calls;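 note: 0% = neutral control wells and 100% = positive control wells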
esBAF inh – SWI/SNF esBAF complex inhibition | AID 602393 | actives 2% (n = 350,000) | mouse ES cells, Bmi1-luciferase knock-in reporter, 24 h; 100% = twice the neutral-well signal | reporter increase, % at 12.5 µM; in the data active = activation above about 40%; inconclusive = no clear call, values can overlap the other calls;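 note: 0% = median of the plate's neutral control wells and 100% = double that signal; a rise in the Bmi1 reporter signal indicates esBAF inhibition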
MITF TRPM1 HTS – MITF TRPM1 promoter activation in melanoma cells. actives 0.75% (n = 300,000). AID 588334. SK-MEL-5 TRPM1-promoter luciferase, 24 h; % of positive control, neutral wells = 0. activation, % at 12.5 µM;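 active = mean activation of at least 80% with every replicate also reaching 80%; inconclusive = mean reaches 80% but some replicate falls short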;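 note: 0% = neutral control wells and 100% = parthenolide positive control wells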
* hit, by the source's call; ? = inconclusive; nt = not tested or not shown. Most compounds without a hit are left out; they make up all but 3% or so of the library.

SMILES | Statin myotox sup | Wnt act | esBAF inh | MITF TRPM1 HTS
O=c1[nH]nc(Cc2ccc(Cl)cc2Cl)c2ccccc12 | 140* | 0 | 8 | 6
C[C@H](CO)N1C[C@H](C)[C@@H](CN(C)C)Oc2ncc(-c3cccnc3)cc2C1=O | -8 | nt | 3 | nt
CC1=NN(c2ccc([N+](=O)[O-])cc2)C(=O)/C1=C\N(C)C | nt | 5 | nt | 10
C#CCOCCOCCOCCNc1nc(N2CCOCC2)nc(N2CCN(C(=O)CCCCCCCCCCNC(=O)[C@@H]([C@H](C)CC)n3cc(CCCCCN)nn3)CC2)n1 | 99* | -4 | -4 | -23
Cc1ccc(C(=O)Nc2sc3c(c2C#N)CCCCC3)cc1C | nt | nt | nt | 119*
CCn1c(C)cc(C(=O)CSc2nnnn2C2CCCC2)c1C | 3 | 3 | -11 | 105*
O=C(OCC(=O)N1CCOCC1)c1ccc2ccccc2c1O | 8 | 42* | ? | 50
CC(=O)Nc1nc2cc3c(cc2s1)OCCO3 | 5 | ? | 11 | nt
COC(=O)C1CCCCN1C(=O)c1ccc2oc(C(C)C)nc2c1 (stereo unspecified) | 0 | 6 | 21 | 12
CCCN(C)C[C@H]1Oc2cc(-c3cccc(OC)c3)ccc2S(=O)(=O)N([C@@H](C)CO)C[C@H]1C | -108 | nt | -9 | nt
O/N=C/c1ccc2ccccc2n1 | nt | 36* | nt | nt
Cc1ccnc(NC(=S)NC(=O)c2cncc(Br)c2)c1 | nt | 19 | nt | 37
C/C(=N\NC(=O)c1cc2ccccc2cc1O)c1ccccn1 | -168 | 14 | -55 | -72
CCn1c(SCC(=O)N2CCCC2)nnc1-c1ccc(N)cc1 | 124* | 0 | 2 | nt
O=C(NCc1ccccc1)c1ccc([N+](=O)[O-])cc1 | nt | -1 | nt | nt
O=C(Nc1nc2ccc(Cl)cc2s1)C1CC1 | nt | 60* | nt | nt
CO[C@@H]1CN(C)C(=O)c2ccc(NC(C)=O)cc2OC[C@H](C)N(C(=O)C2CCCCC2)C[C@H]1C | -2 | nt | 1 | nt
O=C(NCC1CCCO1)c1ccc(COc2ccccc2)cc1 (stereo unspecified) | -8 | 9 | 49* | 21
Cc1ccc(C2/C(=C(/O)c3ccc4c(c3)CC(C)O4)C(=O)C(=O)N2CCCn2ccnc2)cc1 (stereo unspecified) | 19 | 0 | 3 | 0
COc1cc(S(=O)(=O)N2CCCCCC2)ccc1Cl | 100* | 1 | -3 | 7
c1ccc2nc(-c3ccc4c(c3)OCO4)ccc2c1 | -12 | 50* | 7 | nt
Cc1cc(N2CCCCC2)nc2ccc(NC(=O)CCC(=O)NCCC(C)C)cc12 | 1 | 43* | 74* | nt
Cc1ccc2cc3cc(C(=O)NCCCN4CC(C)CC(C)C4)oc3nc2c1 (stereo unspecified) | -12 | -2 | -5 | 25
Cc1nn(-c2ccccc2)c(C)c1C(=O)NCCc1ccc(Cl)cc1 | nt | -1 | nt | -9
Cc1nn(-c2ccccc2)c(N)c1N=Nc1ccc2ccccc2c1 | 0 | 12 | ? | 58
SMILES | Statin myotox sup | Wnt act | esBAF inh | MITF TRPM1 HTS
Cc1cccc(-c2nc(C#N)c(N3CCCCCC3)o2)c1 | 0 | nt | 73* | 66
Cc1cc(OCc2ccc(C(=O)NN=C3CCCC3)cc2)ccc1Cl | nt | 46* | nt | 27
CC(=O)N1CCc2c(sc(NC(=O)c3ccc([N+](=O)[O-])o3)c2C#N)C1 | nt | 67* | nt | -93
COC(=O)C1C(=O)C2=C(CC1C)Nc1ccccc1NC2c1ccc(C)s1 (stereo unspecified) | nt | -2 | nt | 15
Cc1nc2ccc(NC(=O)COc3ccccc3C)cc2s1 | 17 | -1 | -8 | 22
CC(C)c1ccc(C(=O)NC2=NCCS2)cc1 | 3 | 45* | -7 | 44
COc1ccc(OCC(=O)N/N=C2\CCc3ccccc32)cc1 | -3 | nt | 10 | 14
COc1cccc(C(=O)Nc2nnc(-c3ccccc3)s2)c1OC | 10 | 45* | 36 | 56
CCOc1ccc(NC(=O)CN(c2ccc(OC)cc2)S(C)(=O)=O)cc1 | 111* | nt | 67* | 57
CCNC(=O)C[C@@H]1CC[C@H]2[C@@H](COC[C@H](O)CN2Cc2ccncc2)O1 | 4 | nt | 4 | nt
CC(C)(C)c1ccc(/C=N/N2CCN(c3ccccn3)CC2)cc1 | nt | 1 | nt | nt
CCOC(=O)COc1ccc(C(=O)NC2CCCCC2)cc1 | 20 | 5 | -2 | -6
COc1ccc(NC(=O)N(C)C[C@@H]2Oc3ccc(NC(=O)Cc4ccccc4)cc3C(=O)N([C@@H](C)CO)C[C@@H]2C)cc1 | 7 | nt | -2 | nt
O=C(Nc1cnn(C23CC4CC(CC(C4)C2)C3)c1)c1cc(-c2ccccc2)on1 | -16 | 15 | 0 | 3
CCCC(=O)Nc1ccc2c(c1)C(=O)N(C)C[C@H](OC)[C@H](C)CN(C)[C@@H](C)CO2 | 1 | nt | -3 | nt
CS(=O)(=O)N1CCc2cc(C(=O)OCC(=O)c3ccccc3)ccc21 | 8 | nt | 51* | 8
COc1cc(/C=N/NC(=O)c2cccnc2)ccc1OC(=O)c1ccc2c(c1)OCO2 | nt | 46* | nt | -2
COc1ccccc1NC(=O)c1ccc2nc(-c3ccccc3)c(-c3ccccc3)nc2c1 | 84* | 0 | 5 | 14
CCC1(c2ccc(Cl)cc2)NC(=S)N(c2ccccc2)N1 (stereo unspecified) | -1 | -2 | 11 | 4
C[C@H]1CCC(=O)N(CCSc2ccc(Br)cc2)CC1 | -14 | 28 | 53* | 77
CCCC#Cc1ccc2c(c1)O[C@@H](CN(C)Cc1cccnc1)[C@H](C)CN([C@@H](C)CO)S2(=O)=O | -73 | nt | 4 | nt
Cc1ccc(NC(=O)N2CCc3ccccc3C2)cc1C | -4 | ? | 61* | 95*
NS(=O)(=O)c1ccc(N=NN2CCCCC2)cc1 | nt | 39* | nt | 46
O=C(CC(=O)c1ccccc1)Nc1ccc(Cl)cc1 | 4 | 14 | ? | 111*
CO[C@@H]1CN(C)C(=O)c2cc(NC(=O)Nc3cc(F)ccc3F)ccc2OC[C@@H](C)N(C(=O)c2cnccn2)C[C@@H]1C | 7 | nt | 5 | nt
SMILES | Statin myotox sup | Wnt act | esBAF inh | MITF TRPM1 HTS
O=C(/C=C/c1ccccc1)Nc1cccc(C(=O)NCCCc2ccccc2)c1 | 1 | 3 | 43* | 30
O=S(=O)(NCC1CCN(c2ccc(S(=O)(=O)N3CCOCC3)cc2)CC1)c1ccccc1 | 3 | -3 | 4 | 0
O=C(N/N=C/c1cn(-c2ccccc2)nc1-c1cc2ccccc2o1)c1cccnc1 | nt | 73* | nt | 7
CCn1c(SCc2nc3ccccc3s2)nc2cc(S(=O)(=O)N3CCOCC3)ccc21 | -4 | ? | 62* | 0
Cc1ccnc(Nc2nc3ccccc3o2)n1 | -25 | 4 | -60 | -17
O=C(O)/C=C/c1ccc(O)cc1 | -7 | -2 | -2 | -7
